Compound activity from PubChem BioAssay.
In the library only some 27% were active in any assay of this set; here they are far more common.
CYP2C19 act – increases human CYP2C19 enzyme activity; activation factor at 5 µM; AID 1025; 96,000 tested, under 10 active; recombinant CYP2C19, luciferin-H EGE luminescence; active compounds read high; 0 = fully inhibited enzyme, 1 = untreated enzyme; P33261;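 active = activation factor of at least 2 at 5 µM in the primary screen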;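 note: 0 = wells with 2.5 mM tranylcypromine and 1 = vehicle-only wells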
Target sequence (P33261 whole entry, looked up): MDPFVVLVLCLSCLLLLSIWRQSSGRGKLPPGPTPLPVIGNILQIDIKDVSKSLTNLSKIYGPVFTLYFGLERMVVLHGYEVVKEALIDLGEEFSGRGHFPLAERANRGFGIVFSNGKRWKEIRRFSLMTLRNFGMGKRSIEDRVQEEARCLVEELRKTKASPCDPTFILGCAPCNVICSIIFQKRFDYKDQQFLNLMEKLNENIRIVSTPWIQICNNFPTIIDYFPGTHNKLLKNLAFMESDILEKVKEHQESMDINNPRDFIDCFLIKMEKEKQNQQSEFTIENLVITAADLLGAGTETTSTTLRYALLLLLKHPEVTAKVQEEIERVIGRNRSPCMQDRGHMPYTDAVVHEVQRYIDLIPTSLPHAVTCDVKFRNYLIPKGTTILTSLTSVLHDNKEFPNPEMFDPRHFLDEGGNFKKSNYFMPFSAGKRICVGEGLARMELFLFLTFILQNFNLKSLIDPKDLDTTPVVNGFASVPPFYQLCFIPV
sEH act – activators of human soluble epoxide hydrolase; P34913; activation, % at 2 µM; 91,000 tested, 0.04% active; purified human sEH enzymatic activity, activator screen; AID 717; in the data active = activation above about 37%
CYP2C9 act – activators of human CYP2C9; P11712; recombinant CYP2C9, luciferin-H conversion, luminescence; active compounds read high; factor 1 = untreated enzyme, 0 = blocked; activation factor at 5 µM; 96,000 tested, 1.4% active;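 active = activation factor of 2 or more for CYP2C9 at a 5 µM dose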;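 note: 0 = sulfaphenazole-blocked wells and 1 = vehicle-only wells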
CYP2C19 inhib – blocks human cytochrome P450 2C19 | P33261 | CYP2C19 Supersomes, luciferin-H EGE luminescence, 30 min | inhibition, % at 5 µM | 96,000 tested, 21% active | AID 778;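 active = CYP2C19 inhibition above a set limit at 5 µM in the primary screen, cut at about 50% in these data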;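 note: plate controls were negative control wells for no effect and 2.5 mM tranylcypromine positive control for full effect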
sEH inhibitor – soluble epoxide hydrolase (human) inhibition. recombinant human sEH enzymatic activity assay. AID 707. 91,000 tested, 0.34% active. P34913. inhibition, % at 2 µM; in the data active = inhibition above about 80%
CYP2C9 inhib – human CYP2C9 inhibition | CYP2C9 Supersomes, luciferin-H conversion, luminescence | inhibition, % at 5 µM | 96,000 tested, 20% active | AID 777;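 active = blocking of liver enzyme CYP2C9 beyond about 50% at 5 µM, limit read from the data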
* hit, by the source's call; / = no result shown.

SMILES	CYP2C19 act	sEH act	CYP2C9 act	CYP2C19 inhib	sEH inhibitor	CYP2C9 inhib
COc1ccc(NC(=O)C(CCS(C)(=O)=O)N2C(=O)c3ccccc3C2=O)cc1 (stereo unspecified)	1	20	0.5	4	-17	46
COC(=O)C1=C(COc2ccc(F)cc2)NC(=O)NC1c1ccc(C)cc1C (stereo unspecified)	1	-2	1	2	3	-2
COC(=O)c1cc(NC2c3ncccc3C(=O)N2Cc2ccccc2)cc(C(=O)OC)c1 (stereo unspecified)	0	-4	0.3	96*	3	67*
CCOc1ccc(N(CC(=O)NC2CCCC2)C(=O)CSc2nnc(COc3ccccc3)o2)cc1	0.6	-11	0.4	42	9	58*
COC(=O)CSc1nnc(-c2cccs2)n1-c1ccc(Cl)cc1	0.2	1	0.6	81*	-3	44
COc1cc(-c2nn3c(C4CCCCC4)nnc3s2)cc(OC)c1OC	0.8	14	0.2	22	-14	84*
O=C(Nc1ccc2c(c1)OCCO2)C1CCN(C(=O)c2ccc(F)cc2)CC1	0.8	-25	0.8	19	25	23
N#CCCN1CCN(C(=S)c2ccc(-c3cccc(Cl)c3)o2)CC1	0.1	/	0.7	93*	/	32
Cc1cc(C(=O)NCCC2=CCCCC2)c(C)o1	0.4	-2	0.7	61*	4	27
CCn1c(C(O)c2ccc3c(c2)OCO3)nc2ccccc21 (stereo unspecified)	0	6	0.5	98*	-7	46
CCCOC(=O)CSc1nnc(-c2ccccc2Cl)o1	0.3	-1	1.1	67*	0	-7
COc1cc(C2Nc3cc(Cl)c(S(N)(=O)=O)cc3S(=O)(=O)N2)ccc1OCc1ccccc1 (stereo unspecified)	0.3	3	0.3	66*	-2	70*
COC(=O)c1ccccc1NC(=O)CNC(=O)c1ccco1	0.7	6	0.7	33	-4	31
N/C(=N\OS(=O)(=O)c1cc(Cl)ccc1Cl)c1ccncc1	0.6	0	0.5	38	0	48
O=C(NCc1ccccc1)NC1CCCCC1	0.8	-58	1	22	58	-5
CCOC(=O)C1=C(N)OC2=C(C(=O)CCC2)C1c1ccccc1OCC (stereo unspecified)	0.2	0	0.5	80*	-1	49
N#Cc1ccc(C(c2nnnn2Cc2ccccc2)N2CCCC2)cc1 (stereo unspecified)	0.6	-4	1.1	39	8	-5
Cc1cc(C(=O)CSc2nnc(-c3ccc(F)cc3)o2)c(C)n1CC1CCCO1 (stereo unspecified)	0.6	-2	0.7	36	5	27
Cc1ccccc1Nc1nc(N)nc(CN2C(=O)NC3(CCCCC3C)C2=O)n1 (stereo unspecified)	0.9	/	1.1	8	/	-8
CC(=O)c1c(C)[nH]c(C(=O)NCc2cccs2)c1C	0.9	-14	0.9	8	16	13
COc1ccc(NS(=O)(=O)c2cc(-c3nnnn3C)ccc2OC)cc1	0.7	-1	0.8	33	1	20
COc1ccc(C(=O)/C=C/Nc2ccc([N+](=O)[O-])cc2C)cc1OC	0.4	21	1	60*	-25	0
O=C(O)c1cc2c([nH]c1=O)CCCC2	1.2	0	1.2	-19	4	-21
Cc1c(Cl)cccc1Nc1nc(N)nc(CSc2ncccn2)n1	0.5	-6	0.3	52*	7	67*
CC(=O)N1CCN=C1SCc1ccccc1Cl	0.6	12	2.6*	41	-14	-162
SMILES	CYP2C19 act	sEH act	CYP2C9 act	CYP2C19 inhib	sEH inhibitor	CYP2C9 inhib
N#Cc1ccccc1NC(=O)CC1CCCCC1	0.4	0	1	58*	-6	0
Cc1cc(C)cc(NC(=O)C2(c3ccccc3)CC2(Cl)Cl)c1 (stereo unspecified)	0.7	-11	0.6	28	10	43
CCS(=O)(=O)N1CCN(c2c(Cl)cccc2[N+](=O)[O-])CC1	0.5	12	0.6	52*	-14	40
O=C(N1CCCC1)C12CCC3CC(CC(C3)C1)C2	0.7	0	0.9	26	1	8
Cc1cccc(N(C)C(=O)COc2cc(=O)n(C)c3ccccc23)c1	0.7	/	1	26	/	3
COc1ccccc1CNC(=O)CCNS(=O)(=O)c1cccc2nsnc12	0.2	-2	2.3*	80*	-1	-129
Cc1ccc2nc(Cc3ccc(N)cc3)[nH]c2c1	0.2	18	0.9	82*	-13	10
CC1CCCCC1NC(=O)COC(=O)c1ccc(N(C)C)cc1 (stereo unspecified)	0.1	-27	0.6	91*	28	41
O=C(Nc1nc2ccc(F)cc2s1)C1CCCO1 (stereo unspecified)	1	4	1	4	-4	0
CCN(CC)C(=O)C(=O)c1cccn1-c1ccccc1C#N	0.8	2	1.1	18	0	-7
CCC1C(=O)Nc2nc(-c3ccccc3)c(-c3ccccc3)n2N=C1C (stereo unspecified)	1	-3	0.8	-3	1	20
O=S1(=O)N=C(N2CCc3ccccc3C2)c2ccccc21	0.6	6	1.2	40	-3	-20
Cc1sc2nc(C3CC3)nc(NCCNS(C)(=O)=O)c2c1C	0.6	0	0.2	36	-1	76*
Cc1ccc(S(=O)(=O)N2CCN(S(=O)(=O)N(C)C)CC2)c(C)c1	0.7	6	0.9	34	-4	7
CCOc1ccccc1NC(=O)c1ccc(S(=O)(=O)N(C)C)cc1	0.7	-26	0.6	28	27	36
CCOC(=O)C1=C(C)NC2=C(C(=O)CC(C)(C)C2)C1c1ccc(N(C)C)cc1 (stereo unspecified)	0.8	3	0.6	24	0	39
Clc1cccc(Oc2ncc(CN3CCOCC3)s2)c1	0.2	6	0.8	82*	-7	16
NC1=NC(c2ccc(Br)cc2)n2c(nc3ccccc32)N1 (stereo unspecified)	0.1	-7	0.6	94*	6	38
NC(=O)c1ccc(C(F)(F)F)n(Cc2ccc(Cl)cc2)c1=O	0.5	3	0.8	51*	-2	22
O=C1C2CC=CCC2C(=O)N1c1ccc(Cc2ccncc2)cc1 (stereo unspecified)	0.3	6	0.1	68*	-8	85*
COc1ccccc1NC=C1C(=O)OC2(CCCCC2)OC1=O	0.8	0	2.8*	20	0	-177
CCOC(=O)CN(C(=O)CSc1nnc(CNc2ccc(F)cc2)o1)c1ccccc1	0.4	3	0.2	59*	-4	78*
COc1ccc(NC(=O)COC(=O)c2c(-c3ccccc3)noc2C)cc1	0.5	/	0.7	53*	/	27
O=C1CN(C(=O)COC(=O)COc2ccc3c(c2)CCC3)c2ccccc2N1	1	7	1	4	-9	1
